According to ChEMBL document CHEMBL4513216, “Probing the Open Global Health Chemical Diversity Library for Multistage-Active Starting Points for Next-Generation Antimalarials” (ACS Infect Dis, 2020):
The campaign covered roughly 65,000 compounds. About 2,100 (3.2%) showed an effect of 50% or more. The median lay at about -52%. This excerpt belongs to a sample that is enriched for strong results.

System: Plasmodium falciparum
Assay: Screen against P. falciparum Asexual Blood Stage (ABS), at 5uM
Assay type: functional, Dd2
Conditions: tested at 5 uM

Row | SMILES | INHIBITION
1 | COc1ccc2c(c1)c(C(=O)Nc1nnn[nH]1)cn2C | 10.8%
2 | Cc1cccc(CNC2CCN(CCc3ccncc3)CC2)c1C | 76.3%
3 | Cc1noc([C@]23COC[C@H]2CN(C(C)C)C3)n1 | -38.3%
4 | Cc1noc(C)c1CN1C[C@@H]2CN(C(=O)c3cnccn3)C[C@@H]2C1 | -43.4%
5 | CCCN(CCN(C)C)C(=O)Cc1cn2ccsc2n1 | -76.3%
6 | COCCN1CCc2c(cnc(-c3ccoc3)c2C(=O)O)C1 | -47.6%
7 | Cc1ccc(N2C[C@H]3CCN(Cc4ccncc4)C[C@H]3C2)nn1 | -4.71%
8 | COCc1cncc2c1CCN(Cc1cccnc1)C2 | -107%
9 | Cc1cc(CN2CCC(C3CCN(CCc4ccccc4)CC3)C2)[nH]n1 (centres undefined) | 93.5%
10 | O=C1CO[C@H]2CN(C3CCOCC3)C[C@H]2N1Cc1ccccn1 | -104%
11 | CCOc1ncccc1C(=O)N1CCN(C)C2(CCN(C)CC2)C1 | 10.3%
12 | CCn1ccnc1CN(C)C1CCCN(CCc2ccccc2)C1 (centres undefined) | 77.1%
13 | Cc1cc(CC(=O)N2CCN(C)[C@@H]3CS(=O)(=O)C[C@@H]32)ccc1F | -54.5%
14 | Cc1ccc([C@]2(O)CC[C@H]3CN(Cc4ccncc4)C[C@H]32)nc1 | -23.8%
15 | Cc1ccc(OCc2occc2C(=O)N2CCCCC(N)C2)cc1 (centres undefined) | 77.5%
16 | O=C(Nc1cccnc1)[C@@H]1C[C@H]2OCC[C@H]2N(Cc2nccs2)C1 | -80.7%
17 | Cc1cc(CNC2(c3ccccc3)CCCCC2)on1 | 9.53%
18 | Cc1cnn(CC2CCCN2Cc2nc(C)c3ccccc3n2)c1 (centres undefined) | 78%
19 | Cc1cccc(CN2CCC3(CCN(c4ncccn4)CC3)C2=O)c1 | 76%
20 | Cc1occc1C(=O)N1CCN2C[C@H](Oc3cccnc3)C[C@H]2C1 | -23.4%
21 | COc1cc(C2SCC(=O)Nc3ccsc32)cc(OC)c1O (centres undefined) | -46.5%
22 | Cc1cnc(N2CCCC3(CCCN3CC(=O)N(C)C)C2)nc1 (centres undefined) | -98.2%

Row | SMILES | INHIBITION
23 | CC(C)CNC(=O)N1CCOC2(CCNCC2)C1 | -53.6%
24 | CC[C@H]1CN2CC[C@H]1C[C@@H]2CNC(=O)Nc1cc(OC)cc(OC)c1 | 63.8%
25 | c1ccc(NC[C@@H]2CCC[C@@H]3CN(Cc4nccs4)C[C@@H]32)nc1 | 57.1%
26 | COCC1CC2(CCN(Cc3ccccn3)CC2)CN1C(C)C (centres undefined) | 9.58%
27 | Cn1ccnc1NC[C@@H]1CCC[C@@H]2CN(Cc3cccnc3)C[C@@H]21 | -26.3%
28 | FC1(F)CCNCC12CCN(c1ncccn1)C2 (centres undefined) | 19.8%
29 | c1ccc(CN2C[C@@H]3CCCO[C@@H]3[C@H](Nc3ccccn3)C2)nc1 | 18.5%
30 | c1cncc(OC[C@@H]2CCC[C@@]23CNCCO3)c1 | 67%
31 | CC(Nc1nc(-c2ccccc2)nc2c1CCNCC2)c1cccnc1 (centres undefined) | 90.9%
32 | CCn1c(C)nnc1CN(C)C1CCN(CCOc2ccccc2)C1 (centres undefined) | -23.4%
33 | COCCN1CCCC12CCN(c1ncccn1)CC2 | -0.324%
34 | Cc1nc(CC(=O)N(C)C2CCCN(CCc3ccccc3)C2)cs1 (centres undefined) | -42.4%
35 | CC(C)CNC(=O)[C@H]1C[C@H]2CN(Cc3cccnc3)C[C@@H]1O2 | -30.9%
36 | COc1ccc(Cl)cc1CNCCCn1ccnc1 | 82.3%
37 | CC(Nc1ncnc2c1CCNC2)c1ccc2c(c1)CCCC2 (centres undefined) | 71.2%
38 | c1cc(-c2n[nH]cc2-c2ccnc(N3CCCC3)n2)ccn1 | 81.1%
39 | COCC(=O)NC[C@H]1C[C@@H]2CCN1C[C@@H]2CN(C)c1ccccc1 | -64.8%
40 | CCC(=O)N1CCC2(CC1)C(=O)N(Cc1cccnc1)CCN2C | 0.961%
41 | CC(C)NC(=O)N1CCOC2(CCCNC2)C1 (centres undefined) | -67.8%
42 | COc1cccc2c(=O)n(C3CCNCC3)cnc12 | -104%
43 | CC/C=C(/C)C(=O)NS(=O)(=O)c1ccc(C#N)c(C(F)(F)F)c1 | -159%
44 | Cc1oc(-c2ccco2)nc1CC(=O)N1CCN(CC(C)O)CC1 (centres undefined) | -65.7%

Row | SMILES | INHIBITION
45 | COc1cc(C(C)NCc2ncccc2C)ccc1SC(F)F (centres undefined) | 75.7%
46 | CO[C@@H]1CC[C@H]2[C@H]1OCCN2CC1CC1 | -30.3%
47 | CC1(C)C(C(=O)NCCC2CN(Cc3c[nH]cn3)CCO2)C1(C)C (centres undefined) | -64.7%
48 | Cc1csc([C@@H]2C[C@@H]3CCN(Cc4cc(C)on4)C[C@H]3O2)n1 | -19.3%
49 | CC1CCN(C[C@H]2CN3CC[C@H]2C[C@@H]3CNC(=O)c2ccco2)CC1 | -36.5%
50 | N#Cc1ccc(NC2CCN(c3ncccn3)CC2)cc1C(F)(F)F | 5.54%
51 | Cc1nc(C2CCN(C)CC2)cc(N2CCOc3ccc(Cl)cc3C2)n1 | 70.7%
52 | CCN1CCN(S(=O)(=O)c2cc(Cl)c(Cl)cc2C)CC1 | 70.9%
53 | Cc1ccc(C(=O)N[C@H]2CN(CCO)C[C@@H]2C2CC2)cc1Cl | 52.2%
54 | CN1CCN(C(=O)Cc2ccc(S(=O)(=O)C(F)F)cc2)CC1 | -85.3%
55 | Fc1ccccc1C1(CNC2CCOC3(CCOCC3)C2)CCCC1 (centres undefined) | 76.3%
56 | CCCN1CCN(C(=O)c2cccc(C)n2)[C@H]2CS(=O)(=O)C[C@H]21 | -129%
57 | C[C@@H]1C[C@@H]2CCN(Cc3ccncc3)C[C@H]2O1 | -17.4%
58 | CC(Cn1ccnc1)NCc1ccc2nonc2c1 (centres undefined) | -108%
59 | COCC1CC2(CCNCC2)CN1c1ncccn1 (centres undefined) | -33.8%
60 | Cc1cc(C)c2cc(CNC3CCCCC3)c3nn(C)c(=O)n3c2c1 | 79.7%
61 | CC(C)c1cc(CN2CCN(c3cccnc3)CC2)n(C)n1 | -52.7%
62 | Cc1n[nH]cc1CNC1(c2ccc(F)cc2)CCCC1 | 83.4%
63 | Cc1ccc(O[C@@H]2C[C@H]3CN(c4ncc(F)cn4)CCN3C2)cc1 | -98.8%
64 | Nc1nc(N)c2c(n1)OC1(COCCN(Cc3nccs3)C1)C2 (centres undefined) | -134%
